IL-1B inflam inh: qHTS for Inhibitors of Inflammasome Signaling: IL-1-beta AlphaLISA Primary Screen. THP-1 LPS/ATP IL-1B secretion, AlphaLISA, 16 h; active compounds read low. activity change, % at 57.5 µM. 4.7% of 360,000 active. AID 743279, 2014; in the data active = activity change below about -50%; inconclusive = mostly about -30% to -49%; note: % is set by controls: 0 for no effect and ±100 for the full control effect
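THP-1 cells pretreated 1 hr with compounds (up to 57.5 uM final), then stimulated with LPS (250 ng/mL final) plus ATP (1.25 mM final); secreted IL-1B measured by AlphaLISA after 16 hr, decreased signal indicating inhibition.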
DT40 TDP1 no CPT: qHTS for Inhibitors of human tyrosyl-DNA phosphodiesterase 1 (TDP1): qHTS in cells in absence of CPT; DT40 Tdp1-/- hTDP1 cells, no CPT, ATP luminescence, 48 h; Potency, µM (highest dose often 46.2 µM), without a hit: top-dose activity change, negative = growth inhibition, most hits filed as inhibitors; 15% of 420,000 active; AID 686978, 2013; note: potency is the fitted concentration of half-maximal effect; % is set by controls: 0 for no effect and ±100 for the full control effect; nearly all actives have a fitted effect of over 55% in size
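Camptothecin absent (DMSO only). Human TDP1-complemented DT40 knockout cells, 400 cells/well, 37 °C for minimum 48 hr; ATP measured via CellTiter-Glo, 30 min dark incubation, luminescence.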
SW480 rereplic: A quantitative high throughput screen for small molecules that induce DNA re-replication in SW480 colon adenocarcinoma cells; AID 624297, 2012; SW480 DNA re-replication, Hoechst DNA content imaging, 48 h; 1.8% of 340,000 active; Potency, µM (series often up to 46.1 µM), without a hit: at the highest dose re-replication activation, most hits filed as activators; note: potency is the fitted concentration of half-maximal effect; % of control where 0% means no effect; nearly all actives have a fitted effect of over 55% in size
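Treated cells incubate 48 hr (37 C, 5% CO2), are stained 40 min with Hoechst, and nuclear fluorescence is enumerated; a rise in nuclei with high DNA signal marks re-replication.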
MCF10A rerep: A quantitative high throughput screen for small molecules that induce DNA re-replication in MCF 10a normal breast cells; MCF 10A DNA re-replication, Hoechst nuclear intensity, 48 h; Potency, µM (titrated, usually from 46.1 µM), for the others: at the top dose activity, positive = re-replication, hits mostly activators; 2.9% of 350,000 active; AID 624296, 2012; note: potency is the fitted concentration of half-maximal effect; % of control where 0% means no effect; nearly all actives have a fitted effect of over 50% in size
BCR signal inh: qHTS Assay to Find Inhibitors of Chronic Active B-Cell Receptor Signaling; ABC-DLBCL IkBa-CBG/CBR reporter, luminescence ratio, 4 h; Potency, µM (series often up to 46.1 µM), for the others: top-dose activity change, negative = inhibition, usual class: inhibitors; 0.05% of 340,000 active; AID 493014, 2011; active = well fitted inhibition curve with a large enough effect in the signal ratio, with a control signal flat, not every such curve was filed as active; inconclusive = small, poorly fitted or top-dose-only effect, or effect the other way, or a change in a side signal; the % refers to the signal ratio;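 note: potency is the fitted concentration of half-maximal effect; plate controls were basal doxycycline-induced cells for no effect and cells given 10 µM MG132 for full effect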
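Cell line TMD8 (human ABC DLBCL), stably expressing tet-inducible CBG68-IkBa fusion and CBR; IMDM/0.5% FBS; cpd up to 46 uM; dox induction, 4 h, 37C/5% CO2; dual luminescence; green/red ratio; MG132 control.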
DT40 TDP1 CPT: qHTS for Inhibitors of human tyrosyl-DNA phosphodiesterase 1 (TDP1): qHTS in cells in presence of CPT; chicken DT40 Tdp1-/-;hTDP1 cells + 20 nM CPT, ATP luminescence, 48 h; Potency, µM (highest dose often 46.2 µM), without a hit: top-dose activity change, negative = growth inhibition, most hits filed as inhibitors; 12% of 420,000 active; AID 686979, 2013; note: potency is the fitted concentration of half-maximal effect; % is set by controls: 0 for no effect and ±100 for the full control effect; nearly all actives have a fitted effect of over 55% in size
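Cell growth measured by CellTiter-Glo luminescence after a minimum 48 h, 37 C compound exposure with 20 nM CPT in Tdp1-knockout DT40 cells stably expressing hTDP1, seeded 400/well; qHTS titration format.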
Numbers without * were called inactive; ? = inconclusive; . = no result given. An excerpt weighted towards active compounds, which were near 19% of everything screened. Unless noted, calls come from the whole dose curve; as a rule, active = well fitted curve in the direction sought with a large enough effect; inconclusive = small, poorly fitted or top-dose-only effect, or another doubt; inactive = no such curve, though single readings can be large; an effect the other way counts as inactive or inconclusive.

SMILES	IL-1B inflam inh	DT40 TDP1 no CPT	SW480 rereplic	MCF10A rerep	BCR signal inh	DT40 TDP1 CPT
CC(C)CC(NC(=O)c1ccc(Cl)cc1)C(=O)OCC(=O)c1ccc2c(c1)NC(=O)CO2 (configuration not stated)	-86*	12µM*	?	?	?	12µM*
O=S1(=O)N[C@@H](CC2CCCCC2)COc2cc(Br)ccc21	8	?	4%	?	6%	15µM*
O=C(c1ccco1)N1N=C(c2cccs2)CC1c1ccco1 (configuration not stated)	16	10%	-6%	2%	?	1%
O=C(NCC1CCCCC1)C1(CC2CC(c3ccc(Cl)cc3)=NO2)CCNCC1 (configuration not stated)	?	18µM*	-18%	?	?	23µM*
CCCCC1CCC(C(=O)OC(C)C(=O)Nc2ccc(NC(C)=O)cc2)CC1 (configuration not stated)	24	13%	9%	1%	-6%	-21%
Cc1ccc(S(=O)(=O)/C=C\C#N)cc1	.	0.67µM*	.	.	.	0.6µM*
CCC(=O)Nc1nc(CC(=O)Nc2ccccc2)cs1	16	-22%	-2%	6%	-10%	-13%
Brc1ccc2c(c1)C(c1ccc(N3CCOCC3)cc1)=NNC(c1cccs1)=N2	-28	21µM*	2%	13%	-2%	?
Cc1cc(=O)[nH]c(SCc2ccc(Cl)cc2Cl)n1	23	23µM*	12%	-3%	5%	-19%
CCCn1c(=O)n(-c2ccccc2)c(=O)c2sc3ccccc3c21	.	?	.	.	.	-4%
O=C(CNC(=O)c1cccc(Br)c1)N/N=C/c1cccs1	1	14%	?	1%	-4%	1%
CN(C)c1ccc(NC(=O)C2C3C=CC(C3)C2C(=O)O)cc1 (configuration not stated)	5	-16%	?	-1%	-3%	-18%
CCCCS(=O)CC(O)CSc1nc(-c2ccc(OC)cc2)cc(-c2ccccc2)c1C#N (configuration not stated)	.	-19%	.	.	.	?
CC(C)(C)CC(=O)Nc1nnc2n1CCS2	.	2%	.	.	.	-22%
CCN(CC)S(=O)(=O)c1ccc(Cl)c(C(=O)Nc2cc(C)nn2-c2ccccc2C(F)(F)F)c1	.	.	.	.	-6%	.
COc1cccc(NC(=O)C(c2ccccc2)N2CCCCC2)c1 (configuration not stated)	0	?	-5%	?	17%	-28%
Nc1c(C(=O)NCCN2CCOCC2)c2nc3ccccc3nc2n1CCc1ccccc1	-59*	21µM*	16µM*	1.8µM*	?	?
CN(C)c1ncnc2ccc(-c3cccc(NS(C)(=O)=O)c3)cc12	.	16µM*	.	.	.	21µM*
COC(=O)c1[nH]c2c(c1C)C(=O)CC(c1ccccc1)C2 (configuration not stated)	45	1.3µM*	17%	13%	?	1.3µM*
COc1cc(C2C3=C(CC(C)(C)CC3=O)NC3=C2C(=O)c2ccccc23)ccc1O (configuration not stated)	5	-25%	0%	-4%	-8%	-8%
Cc1cc2oc(=O)cc(CN3CCC(C)CC3)c2cc1C	24	-9%	-8%	-7%	0%	-16%
COc1ccc(C=CC(=O)c2c(OC)cc(OC)c(OC)c2O)cc1	-63*	?	?	?	.	?
O=C(C1CCC1)N1CCCc2cc(S(=O)(=O)N3CCN(c4ccccc4)CC3)ccc21	-3	?	-1%	-9%	0%	18µM*
CCc1ccccc1Oc1nc(NCc2ccccc2)nc2ccsc12	37	?	.	.	.	?
N#Cc1c(-c2ccccc2)nc(SCC(=O)N2c3ccccc3Sc3ccccc32)[nH]c1=O	-20	0%	9%	21µM*	1%	-6%
SMILES	IL-1B inflam inh	DT40 TDP1 no CPT	SW480 rereplic	MCF10A rerep	BCR signal inh	DT40 TDP1 CPT
CCOc1cc(C(=O)Nc2ccc3c4c(cccc24)C(=O)N3CC)cc(OCC)c1OCC	-19	23µM*	-6%	19%	?	?
O=c1[nH]c(SCc2ccc(F)cc2Cl)nc2ccccc12	10	21µM*	2%	?	-8%	-42%
CCn1c2ccccc2c2cc(CN3CCN(Cc4ccc(Cl)cc4)CC3)ccc21	.	?	.	.	.	15µM*
C[S+](C)CC[C@H](N)C(=O)O	.	.	-1%	3%	.	.
CC1CN(CC(=O)Nc2cccc(C(=O)Nc3cccc(C(F)(F)F)c3)c2)CC(C)O1 (configuration not stated)	-1	23µM*	?	?	?	23µM*
Cc1noc(C)c1NC(=O)N(C)C[C@H]1OCc2cnnn2CCCC(=O)N([C@H](C)CO)C[C@H]1C	0	-28%	.	.	.	-5%
CCCC(C(=O)NNC(=O)c1cc(C)oc1C)c1ccccc1 (configuration not stated)	1	-24%	-2%	0%	4%	-7%
CCCCCCCNC(=O)C1(CC2CC(c3ccc(Cl)cc3)=NO2)CCN(C(=O)C2(C)CC2)CC1 (configuration not stated)	?	16µM*	4%	24%	3%	?
Cc1cccc(N/C(N)=N/c2nc(C)cc(C)n2)c1	-109*	16µM*	1%	-5%	-4%	?

Screens (PubChem BioAssay)
